INHIBITION data for 53 compounds are collected here from ChEMBL document CHEMBL4513216, “Probing the Open Global Health Chemical Diversity Library for Multistage-Active Starting Points for Next-Generation Antimalarials” (ACS Infect Dis, 2020).

The whole screen tested about 69,000 compounds, of which about 8,600 (12%) showed an effect of 50% or more. The sample holds strong results, similar compounds and a random draw of the others, so the mix is not that of the screen.

This assay deals with Plasmodium berghei. Put plainly: Screen against P. berghei liver stage (PbLuc), transformed with Luciferase, at 10uM. It is filed as functional, HepG2. To be noted: tested at 10 uM.
As for `CN(C)CCO[C@H]1C[C@@H](O)C12CCN(c1nccc3ccccc13)CC2`, the INHIBITION is -3.58%.
For `c1cnc(-c2noc(C3CN(Cc4ccsc4)C3)n2)cn1`, the INHIBITION is reported as 28.3%.
As for `CC(=O)NCCNC(=O)CN1CCCC(Cn2cncn2)C1` (stereo not drawn), the figure is 29.7%.
As for `CC(=O)c1cccc(NC(=O)COc2c(C)n(C)ccc2=O)c1`, the INHIBITION is on record as -19%.
On to `Cc1ccc(C(=O)NCCCn2cncn2)c(=O)[nH]1`, for which the INHIBITION was found to be 4.41%.
With `CCc1cc(O)n2nc(C3CCN(C(=O)c4ccncc4)CC3)cc2n1`, the INHIBITION was determined as 32.85%.
As for `CCOc1ccc(Cl)c(C(=O)N2CCN(c3ncccn3)CC2)n1`, the figure is 1.78%; as for `Cc1ncc(C(=O)N2CCOC(C(=O)N3CCCCC3)C2)c(C)n1` (stereo not drawn), -5.6%; as for `CCOc1ncnc2c1CCN(C(=O)c1ccncc1F)CC2`, 54.4%.
Consider `CCCn1ccnc1CN1CCCC1c1cccc(-n2ccnc2)n1` (stereo not drawn), for which the INHIBITION was 42.4%.
Take `CC(=O)Nc1cc(Br)cnc1OCC(F)(F)F`: the INHIBITION worked out at 30.3%.
Turning to `CS(=O)(=O)NCC1CCCCN1C(=O)c1cccc(C(F)(F)F)c1` (stereo not drawn), the INHIBITION is given as 30.6%.
For the compound `OC(CN1CCC(c2ccn[nH]2)CC1)c1ccc(F)cc1` (stereo not drawn), the INHIBITION is reported as -12.2%.
Regarding `Fc1ccc(CC2CCN(Cc3cscn3)CC2)cc1`, the INHIBITION is 68.1%.
Take `COc1ccc(C2(C(=O)NCc3c(C)ncc4c3CCNC4)CC2)cc1`: the INHIBITION stood at 44.3%.
The same measure for `CCCN(Cc1ccccc1O)S(=O)(=O)N(C)CC`: -58%; for `COCCNc1cc(-c2ccccc2S(N)(=O)=O)c2cc[nH]c2n1`: 23%; for `CCOCCCOC(=O)c1ccc2c(c1)[nH]c(=O)n2C`: -5.47%.
As for `Nc1nc(N2CCCC(COc3ccc(F)cc3)C2)c2nc[nH]c2n1` (stereo not drawn), the INHIBITION stood at 33.7%.
The same measure for `O=C1CC(c2cccc(Cl)c2)c2snc(C(=O)O)c2N1` (stereo not drawn): 55.7%; for `Cc1cc(CN2CCC(C(=O)O)(n3ccc(-c4ccco4)n3)CC2)on1`: 1.48%.
Take `CN(C)c1nc2c(c(=O)[nH]1)Cc1ccccc1OC2`: the INHIBITION is listed as 54.4%.
`Cc1nc(C)n(CC2CCCN2CCC(=O)NC2CCCC2)n1` (stereo not drawn): the INHIBITION was determined as -38.7%.
As to `c1cnc(N2CCC3(CCN(CC4CCOC4)CC3)C2)nc1` (stereo not drawn), the INHIBITION is -10.2%.
As for `CC(C)CC(=O)N1CCc2nc(N3CCOCC3)nc(NC(C)C)c2C1`, the INHIBITION was found to be 52.9%.
As to `CCOc1ccc2cc(C(=O)NCCC(=O)N(C)C)[nH]c2c1`, the INHIBITION came out at -5.22%.
`COc1ccc(F)cc1S(=O)(=O)NCCn1cnc(C)cc1=O`: the INHIBITION came out at 41.7%.
As for `Cc1ccc(-c2cn(C3CCN(C(=O)[C@H]4CCCO4)CC3)nn2)cc1`, the INHIBITION was 23.3%.
On to `CC(C)n1c2ccccc2c2c1cc(C(=O)N(C)C)n2C(=O)N(C)C`, for which the INHIBITION turned out to be 47.5%.
With `COc1cc(CNc2cnn(CC(F)F)c2)ccc1O`, the INHIBITION is recorded as 21.9%.
As to `O=C(CN1CCC(c2ccnn2CCO)CC1)NCc1cccs1`, the INHIBITION is recorded as 10.8%.
As for `COc1ccnc(N2CCN(C(=O)c3cccc(C#N)c3)CC2)n1`, the figure is 18.2%.
As for `Cc1nc(CN(C)Cc2cc3c(cc2OC(F)F)OCO3)oc1C`, the INHIBITION was 11.3%.
In the case of `CNS(=O)(=O)CCCN(C)Cc1cc(C)ccc1OC`, the INHIBITION was found to be 59.1%.
On to `COc1cc2c(cc1CN1CCc3sccc3C1C)OCO2` (stereo not drawn), for which the INHIBITION is given as 26.7%.
As to `COCCC(=O)N1CCC2(CC1)CN(C(C)=O)Cc1ccccc1O2`, the INHIBITION came to 14.805%.
As for `COCCNS(=O)(=O)c1ccc(CNc2ncccc2C#N)cc1`, the INHIBITION amounted to 48.4%.
Take `Cc1n[nH]cc1CNC1CCN(c2cccc(C(F)(F)F)c2)CC1`: the INHIBITION is on record as 78.6%.
As for `CCC(=O)Nc1nnc(CCOc2ccccc2)s1`, the figure is -17.2%; as for `O=C(NCCCN1CCc2ccccc2C1)c1ccccc1Cl`, -7.31%.
Regarding `CSCc1cccc(S(=O)(=O)N2CCC(C)CC2)c1`, the INHIBITION turned out to be 32.4%.
As to `CC(C)(C)CC(=O)N1CCc2sccc2C1`, the INHIBITION came out at -46.6%.
As for `NC(=O)N1CCc2cc(C(=O)O)c(-c3ccsc3)nc2CC1`, the figure is 74.8%.
As for `Cc1cccc(N(CC(=O)N2CCCCC2)Cc2ccno2)c1`, the INHIBITION is recorded as 36.2%.
For the compound `CCn1cc(-c2cc(C(F)F)n3nc(CCC(=O)O)nc3n2)cn1`, the INHIBITION is 33.7%.
Turning to `CN(C)C(=O)CNS(=O)(=O)c1cc(Br)ccc1F`, the INHIBITION worked out at 42.4%.
The same measure for `CC(C)NC1CC2(CCNCC2)c2cc(F)ccc21` (stereo not drawn): -33.1%.
The same measure for `C=C(C)COc1cccc(C(=O)N2CCC3(CC2)CN(C)CCN3C)c1`: 46.1%.
Consider `CN1CCC(N(C)C(=O)Nc2ccc(Cl)cc2)CC1`, for which the INHIBITION came to -5.64%.
As for `CC(C)c1nn(C)c(Cl)c1CNC1CCOc2ccccc21` (stereo not drawn), the INHIBITION came to 53.3%.
For the compound `CNS(=O)(=O)c1cccc(C(C)NCc2ccco2)c1` (stereo not drawn), the INHIBITION is recorded as 55.1%.
Take `COc1ccsc1C(=O)Nc1cc(CN2CCOCC2)ccc1C`: the INHIBITION is recorded as -29.4%.
`CCc1ncc2c(n1)CN(CC(=O)Nc1nncs1)CC2`: the INHIBITION stood at 33.8%.
